HPGD inh = qHTS Assay for Inhibitors of HPGD (15-Hydroxyprostaglandin Dehydrogenase). 15-hydroxyprostaglandin dehydrogenase [NAD(+)] (Homo sapiens), P15428. purified HPGD, NADH fluorescence kinetic, PGE2 substrate. Potency, µM, for the others: at the highest dose activity change, negative = inhibition, actives largely listed as inhibitors. actives 4.3% (n = 150,000). AID 894, 2007; active means well fitted inhibition curve with a large enough effect, not every such curve was filed as active; inconclusive means small, poorly fitted or top-dose-only effect, or another doubt; inactive means no such curve, though single readings can be large or run the other way; further: potency means the concentration at half of the fitted maximal effect; on the % scale 0 is the no-effect control and ±100 the full control effect
Target sequence (P15428 whole entry, looked up): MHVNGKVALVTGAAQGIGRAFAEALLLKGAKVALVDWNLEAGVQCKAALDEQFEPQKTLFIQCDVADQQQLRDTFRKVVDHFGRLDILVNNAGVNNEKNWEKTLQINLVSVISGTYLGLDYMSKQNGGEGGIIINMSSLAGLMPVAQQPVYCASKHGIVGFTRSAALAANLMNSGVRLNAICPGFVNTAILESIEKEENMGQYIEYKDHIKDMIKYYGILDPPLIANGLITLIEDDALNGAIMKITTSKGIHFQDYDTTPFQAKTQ
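NADH formation kinetics: reaction with 30 uM PGE2 and 1 mM NAD+ (final), 20 nM enzyme, Tris-HCl pH 8 with Tween 20, after 15 min compound preincubation at room temperature. Fluorescence change, last versus first of five reads.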
HTT cytoprotect = qHTS Multiplex Assay to Identify Dual Action Probes in a Cell Model of Huntington: Cytoprotection (ATP) | PC12 HTT-Q103 induced, cytoprotection, ATP luminescence, 40 h | Potency, µM (highest dose often 56.4 µM), for the others: cytoprotection (ATP increase), usual class: activators | actives 0.14% (n = 230,000) | AID 1471, 2008; further: potency means the concentration at half of the fitted maximal effect; % of control where 0% means no effect; nearly all actives have a fitted effect of over 45% in size
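PC12 cells with ecdysone-inducible HTT exon 1 Q103-GFP, induced with 100 nM tebufenozide and co-treated with library compounds in a dose series (1536-well, 1500 cells/well). Cytoprotection read as ATP content by ATPlite luminescence.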
HttQ103 aggreg = qHTS Multiplex Assay to Identify Dual Action Probes in a Cell Model of Huntington: Aggregate Formation (GFP); actives 1.1% (n = 220,000); Potency, µM (highest dose often 46.1 µM), for inactives: at the highest dose activity change, negative = inhibition, most hits filed as inhibitors; PC12 HttQ103-GFP aggregates, Acumen cytometry, 40 h; AID 1688, 2009; further: potency means the concentration at half of the fitted maximal effect; on the % scale 0 is the no-effect control and ±100 the full control effect; nearly all actives have a fitted effect of over 60% in size
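Steps: seed 1500 PC12 HTTQ103-GFP cells/well; add tebufenozide, 100 nM final; add compound titration; add ATPLite reagent; quantify GFP aggregates by laser scanning cytometry.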
ALDH1A1 inh = qHTS Assay for Inhibitors of Aldehyde Dehydrogenase 1 (ALDH1A1); Aldehyde dehydrogenase 1A1 (Homo sapiens), P00352; Purified ALDH1A1, NADH fluorescence, propionaldehyde substrate; Potency, µM (highest dose often 75.3 µM), for inactives: at the top dose activity, negative = inhibition, actives largely listed as inhibitors; actives 7.3% (n = 220,000); AID 1030, 2008; active means well fitted inhibition curve with a large enough effect, not every such curve was filed as active; inconclusive means small, poorly fitted or top-dose-only effect, or another doubt; inactive means no such curve, though single readings can be large or run the other way;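 further: potency means the concentration at half of the fitted maximal effect; plate controls were no enzyme wells and a reference inhibitor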
IMPase inh = qHTS Assay for Identifying the Cell-Membrane Permeable IMPase Inhibitors; Inositol monophosphatase 1 (Rattus norvegicus), P97697; CHO-M1 cells, IP1 accumulation, HTRF TR-FRET ratio; inhibition (IP1 accumulation), % at 46.1 µM; 120,000 tested, under 10 active; active means well fitted curve in the direction sought with a large enough effect in the signal ratio, not every such curve was filed as active; inconclusive means small, poorly fitted or top-dose-only effect, or a change in a side signal; inactive means no such curve, though single readings can be large or run the other way; the % refers to the signal ratio;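 further: cells stimulated with carbachol in lithium chloride buffer; plate controls were DMSO basal wells for no effect and reference inhibitor wells for full effect; higher means more IMPase inhibition seen as more IP1 and lower FRET ratio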
Target sequence (P97697 whole entry, looked up): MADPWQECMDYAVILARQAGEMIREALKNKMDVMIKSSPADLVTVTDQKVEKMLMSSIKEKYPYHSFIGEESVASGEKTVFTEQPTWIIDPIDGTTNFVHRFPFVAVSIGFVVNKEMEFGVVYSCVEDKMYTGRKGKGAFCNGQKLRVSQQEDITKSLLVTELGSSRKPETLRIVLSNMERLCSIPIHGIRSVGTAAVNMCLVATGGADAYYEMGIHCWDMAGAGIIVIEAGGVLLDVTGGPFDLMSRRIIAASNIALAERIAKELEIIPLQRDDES
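CHO-M1 cells (CHO stably expressing M1 receptor), compound up to 46 uM final, stimulated with carbachol (50 uM as added) in buffer with 50mM LiCl, pH 7.4, 30 min at 37C. Cytosolic IP1 read by TR-FRET; AC50 from Hill fits.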
IMPase Li cell = qHTS Assay for Identifying the Cell-Membrane Permeable IMPase Inhibitors: Potentiation with Lithium. CHO-M1 cells, IP1 TR-FRET (IP-One), carbachol + lithium. Potency, µM (series often up to 59.4 µM), for inactives: at the highest dose activity, negative = IMPase inhibition, most hits filed as inhibitors. actives 0.35% (n = 210,000);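 further: IP1 builds up when IMPase is blocked and the TR-FRET signal falls; potency means the concentration at half of the fitted maximal effect; plate controls were basal vehicle for no effect and high inhibitor control for full effect; nearly all actives have a fitted effect of over 50% in size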
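Concentration–response in CHO-M1 cells, lithium-potentiated; 30 min at 37C. IP1 detected by competitive TR-FRET after 10 min lysis at RT. Hill-fitted AC50.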
An asterisk follows results filed as active; ! = not confirmed by another sample; [ ] = dose if it differs, or a comment. The list is not random: actives were taken first. Their share in the collection is about 9.4%. Unless noted, the call rests on the fitted dose curve; in most records, active means well fitted curve in the direction sought with a large enough effect; inconclusive means small, poorly fitted or top-dose-only effect, or another doubt; inactive means no such curve, though single readings can be large; an effect the other way counts as inactive or inconclusive.

`COc1ccc(/C=C2\N=C(SC)NC2=O)cc1` gave HPGD inh 22µM*, HTT cytoprotect 12%, HttQ103 aggreg 2%, ALDH1A1 inh -8%, IMPase inh 14 and IMPase Li cell 18%[38.3 µM].
For Cn1c(C(=O)NC2CC2)cc2c(=O)n(C)c3ccccc3c21 the results were HPGD inh -26%, HTT cytoprotect -28%, HttQ103 aggreg -2%, ALDH1A1 inh -6%, IMPase inh 0 and IMPase Li cell 7%[38.3 µM].
Screening O=S(=O)(NC1CCc2ccccc21)c1ccc(S(=O)(=O)N2CCCC2)cc1 (stereo not drawn) returned HPGD inh -7%, HTT cytoprotect 18%[10 µM], HttQ103 aggreg -20%, ALDH1A1 inh 14µM*, IMPase inh 13 and IMPase Li cell 24%[38.3 µM].
Screening CO[C@@H]1/C=C\O[C@]2(C)Oc3c(C)c(O)c4c(O)c(cc(O)c4c3C2=O)NC(=O)/C(C)=C\C=C/[C@H](C)[C@@H](O)[C@H](C)[C@H](O)C(C)[C@H](OC(C)=O)[C@@H]1C (stereo partly drawn) returned HPGD inh -13%, ALDH1A1 inh -6%[13.5 µM] and IMPase Li cell -6%.
`O=C1C(CCC(O)c2ccc(F)cc2)C(c2ccc(O)cc2)N1c1ccc(F)cc1` (stereo not drawn) gave HPGD inh -18%, HTT cytoprotect -21%, HttQ103 aggreg -9%, ALDH1A1 inh 11% and IMPase Li cell 3%.
`Cc1ccc(Cn2c(SCCN3CCCCC3)nc3c2c(=O)[nH]c(=O)n3C)cc1` gave HPGD inh 28µM*, HTT cytoprotect -7%[10 µM], HttQ103 aggreg -22%, ALDH1A1 inh inconclusive, IMPase inh 8 and IMPase Li cell 13%.
For CCCC(c1nnnn1Cc1ccc(F)cc1)N1CCN(CC)CC1 (stereo not drawn) the results were HTT cytoprotect -64%[10 µM], HttQ103 aggreg inconclusive, ALDH1A1 inh 22µM* and IMPase Li cell -2%.
`COc1ccc(CNC(=O)C(=O)NCc2cccnc2)cc1` gave ALDH1A1 inh 0% and IMPase Li cell -3%.
For CCc1ccc(S(=O)(=O)/N=C2/C=C(Sc3ncn[nH]3)C(=O)c3ccccc32)cc1 the results were HPGD inh 1.6µM*, HTT cytoprotect -80%[10 µM], HttQ103 aggreg 3.5µM*, ALDH1A1 inh 5µM* and IMPase Li cell 33%.
For O=C(c1ccccc1)c1ccc(N2CCNCC2)cc1 the results were HPGD inh -6%, HTT cytoprotect -14%, HttQ103 aggreg -6%, ALDH1A1 inh 28µM*, IMPase inh -1 and IMPase Li cell 21%[38.3 µM].
`O=C(CSc1nc2c(c(=O)[nH]1)CCC2)Nc1cccc(Cl)c1` gave HPGD inh 14µM*, HTT cytoprotect -18%, HttQ103 aggreg 22%, ALDH1A1 inh 0%, IMPase inh 0 and IMPase Li cell -4%[38.3 µM].
Screening CCN(CC)Cc1c(O)c(Cl)cc2c3c(c(=O)oc12)CCCC3 returned HPGD inh inconclusive, HTT cytoprotect -15%, HttQ103 aggreg 16%, ALDH1A1 inh inconclusive, IMPase inh -21 and IMPase Li cell 13µM*.
`CC1CCCC(NC(=O)Cc2ccc(Br)cc2)C1C` (stereo not drawn) gave HPGD inh 16µM*, HTT cytoprotect 28%[1.9 µM], HttQ103 aggreg -11%, ALDH1A1 inh -8%, IMPase inh -4 and IMPase Li cell 11%.
For O=C(c1ccc2c(c1)N(Cc1cccc(Cl)c1)C(=O)c1ccccc1S2(=O)=O)N1CCN(c2ccccn2)CC1 the results were HTT cytoprotect -23%, HttQ103 aggreg 4%, ALDH1A1 inh 20µM* and IMPase Li cell 14%.
CCc1cc2cc(C)ccc2nc1SCC(=O)Nc1cc(C)on1 was read as HPGD inh -15%, HTT cytoprotect 17%[10 µM], HttQ103 aggreg -22%, ALDH1A1 inh 7%, IMPase inh -21 and IMPase Li cell inconclusive.
For COc1ccc(Br)cc1CNc1ccc(O)cc1 the results were HPGD inh -18%, HTT cytoprotect 13%[10 µM], HttQ103 aggreg inconclusive, ALDH1A1 inh 10µM*, IMPase inh 17 and IMPase Li cell 14%[38.3 µM].
For COc1ccc(NCc2ccccc2-c2nnc(-c3ccccc3)o2)cc1Cl the results were IMPase inh 7.
Screening COc1ccccc1N=Cc1c(C)[nH]n(-c2ccc(C)cc2C)c1=O returned HTT cytoprotect 14%[10 µM], HttQ103 aggreg -5%[9.22 µM], ALDH1A1 inh inconclusive and IMPase Li cell 7%.
`COc1ccc2c(c1)CCN(C(=O)CCl)C2C1C(=O)CCCC1=O` (stereo not drawn) gave HPGD inh -5%, HTT cytoprotect -7%[10 µM], HttQ103 aggreg -5%, ALDH1A1 inh 22µM* and IMPase Li cell 3%.
`O=C(NNC(=O)c1ccccn1)c1cccc([N+](=O)[O-])c1` gave HttQ103 aggreg inconclusive, ALDH1A1 inh 9% and IMPase Li cell 5%.
For Cc1oc(-c2ccccc2)nc1CS(=O)CC(=O)N1CCc2ccccc2C1 (stereo not drawn) the results were HPGD inh inconclusive, HTT cytoprotect -9%, HttQ103 aggreg 16%, ALDH1A1 inh 25µM*, IMPase inh 2 and IMPase Li cell -9%[38.3 µM].
`CCCCCC(=O)NC(=S)Nc1ccccc1C(=O)OC` gave HPGD inh -10%, HTT cytoprotect -15%, HttQ103 aggreg 5%, ALDH1A1 inh inconclusive, IMPase inh 13 and IMPase Li cell -12%[38.3 µM].
`Cc1nc2nc(C)c(NS(=O)(=O)c3ccc(F)cc3)c(=O)n2[nH]1` gave IMPase inh 9.
For CCC(C)NC(=O)c1ccc2c(SCC(=O)O)c3c(nc2c1)CCCC3 (stereo not drawn) the results were HPGD inh 22µM*, HttQ103 aggreg 23%, ALDH1A1 inh inconclusive and IMPase Li cell -12%.
Screening COc1ccc(Nc2nc(-c3sc(NC(C)=O)nc3C)cs2)cc1 returned HPGD inh inconclusive, HTT cytoprotect -34%, HttQ103 aggreg -3%[9.22 µM], ALDH1A1 inh 32µM*, IMPase inh -3 and IMPase Li cell 10%[38.3 µM].
For Cc1cc(OCC(=O)N2CCc3ccccc3C2)c2c(-c3ccccc3)cc(=O)oc2c1 the results were HPGD inh -18%, HTT cytoprotect -9%, HttQ103 aggreg inconclusive, ALDH1A1 inh 14µM*, IMPase inh 5 and IMPase Li cell 41%[38.3 µM].

Assay outcomes (PubChem BioAssay)
